# An excerpt weighted towards active compounds, which were near 32% of everything screened.
# PostGolgi yeast – growth inhibition of a yeast mutant, post-Golgi transport screen. 0.9% of 98,000 active. post-Golgi transport phenotypic cell assay. inhibition, % at 10 µM;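 further: yeast cells grown in 1536-well plates; yeast grown about 18 h at 30C before absorbance read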
# PostGolgi ctrl – inhibits growth of the yeast control strain; efflux-deficient yeast background strain, growth absorbance A615, 16 h; inhibition, % at 10 µM; 5% of 98,000 active; AID 738
# CYP2C19 act – cytochrome P450 2C19 (human) activation | P33261 | recombinant CYP2C19, luciferin-H EGE luminescence; hits give high values; 0 = fully inhibited enzyme, 1 = untreated enzyme | activation factor at 5 µM | 96,000 tested, under 10 active | AID 1025;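 active means activation factor of at least 2 at 5 µM in the primary screen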;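 further: 0 = wells with 2.5 mM tranylcypromine and 1 = vehicle-only wells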
# Target sequence (P33261 whole entry, looked up): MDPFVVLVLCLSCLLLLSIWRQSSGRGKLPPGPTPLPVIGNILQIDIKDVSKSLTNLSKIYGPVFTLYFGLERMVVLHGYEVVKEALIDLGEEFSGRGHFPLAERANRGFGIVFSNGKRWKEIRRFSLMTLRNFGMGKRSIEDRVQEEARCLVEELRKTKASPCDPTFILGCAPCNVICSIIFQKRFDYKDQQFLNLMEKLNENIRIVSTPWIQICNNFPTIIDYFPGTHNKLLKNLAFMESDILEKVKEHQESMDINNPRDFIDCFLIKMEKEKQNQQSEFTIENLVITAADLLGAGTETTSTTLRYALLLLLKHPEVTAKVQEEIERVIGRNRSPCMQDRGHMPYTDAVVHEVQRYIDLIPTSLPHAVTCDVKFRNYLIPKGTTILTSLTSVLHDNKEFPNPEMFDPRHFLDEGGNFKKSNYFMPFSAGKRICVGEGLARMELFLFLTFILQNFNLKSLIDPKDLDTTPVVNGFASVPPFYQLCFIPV
# CYP2C9 inhib – inhibitors of human CYP2C9; P11712; CYP2C9 Supersomes, luciferin-H conversion, luminescence; inhibition, % at 5 µM; 20% of 96,000 active; AID 777;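 active means blocking of liver enzyme CYP2C9 beyond about 50% at 5 µM, limit read from the data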
# CYP2C9 act – CYP2C9 (human) activation; recombinant CYP2C9, luciferin-H conversion, luminescence; hits give high values; factor 1 = untreated enzyme, 0 = blocked; AID 1024; P11712; 1.4% of 96,000 active; activation factor at 5 µM;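 active means activation factor of 2 or more for CYP2C9 at a 5 µM dose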;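 further: 0 = sulfaphenazole-blocked wells and 1 = vehicle-only wells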
# CYP2C19 inh – human CYP2C19 inhibition; P33261; CYP2C19 Supersomes, luciferin-H EGE luminescence, 30 min; inhibition, % at 5 µM; 21% of 96,000 active; AID 778;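 active means CYP2C19 inhibition above a set limit at 5 µM in the primary screen, cut at about 50% in these data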;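 further: plate controls were negative control wells for no effect and 2.5 mM tranylcypromine positive control for full effect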
# The depositor's hits bear a star; / = no result shown. Unless noted, no stated cut-off is given here; in the data, active means inhibition above about 30%; inactive means the rest.
SMILES,PostGolgi yeast,PostGolgi ctrl,CYP2C19 act,CYP2C9 inhib,CYP2C9 act,CYP2C19 inh
CC(C)Cn1cnc2c1c(=O)n(CC(=O)Nc1ccc3c(c1)OCO3)c(=O)n2Cc1ccccc1,1.6,9.1,1,-11.8,1.1,-1.3
CC(=O)Nc1ccc(S(=O)(=O)NCCSCc2ccc(Cl)cc2Cl)cc1,6.0,14.6,0.4,80.9*,0.2,56.8*
OC(Cn1cncn1)c1ccc(Cl)cc1 (stereo not given),4.4,-4.7,0,58.2*,0.4,95.1*
Cc1cc(N2CCN(c3ccccc3Cl)CC2)n2cc(-c3ccccc3)nc2n1,1.1,34.0*,0.9,57.9*,0.4,8.3
CCCCNC(=S)NNC(=O)c1ccoc1C,-7.4,-6.2,0.6,3.2,1,35.4
Cc1noc(C)c1CSc1nnc(-c2ccccc2)n1N,3.8,0.4,0.4,15.8,0.8,64.6*
Cc1nnc(NC(=O)c2ccc(S(=O)(=O)N(C)Cc3ccccc3)cc2)o1,0.0,11.2,1.1,77.9*,0.2,-11.1
O=C(Nc1ccc(S(=O)(=O)N2CCOCC2)cc1)c1ccc(CN2CCc3ccccc3C2)cc1,-0.2,-0.7,0.8,55.1*,0.4,23.1
CC/C(=N\O)c1ccc(O)c(OC)c1,11.1,-1.0,1,-2.2,1,2.7
CC(=O)N1c2c(cc(Br)cc2S(=O)(=O)NCc2ccc3c(c2)OCO3)CC1C (stereo not given),-1.2,-0.6,0.1,-82.7,1.8,86.1*
COc1nc(N(c2ccccc2)c2ccccc2)nc(-n2ccnc2)n1,93.8*,95.7*,0.1,63.6*,0.4,85.7*
CCOc1ccccc1N1Cc2cc(C)c(C)cc2C1,6.4,8.3,0.5,22.9,0.8,54.4*
Nc1nc(SCC(=O)N2CCCC2)[nH]c(=O)c1NC(=O)c1ccco1,1.7,-0.3,1.2,46.2,0.5,-18.4
O=C(O)c1ccc(NC(=O)C2(c3ccccc3)CCOCC2)cc1,3.2,-0.5,1.1,-15.5,1.2,-13.9
O=C(NCc1ccc2c(c1)OCO2)C1CCCN1C(=O)Nc1cccc(Cl)c1 (stereo not given),15.9,-2.2,0.7,41.4,0.6,34.6
CC(=O)c1sc2nc(C)cc(C)c2c1N,16.2,-5.6,1,4.7,1,-1.8
O=C(c1ccc(F)cc1F)N1CCN(c2ncccn2)CC1,8.3,13.3,0.6,-3.0,1,43.5
COc1ccc(CCNC(=O)c2cccnc2)cc1OC,-4.3,1.7,0.6,-12.7,1.1,44.6
COc1ccc(N2C(=O)CSC2c2cccc(F)c2)c(OC)c1 (stereo not given),1.3,15.9,0.7,-4.4,1,34.4
Nc1nnc(SCC(=O)NCc2ccc3c(c2)OCO3)s1,-0.6,-2.3,0.5,9.5,0.9,46.8
Cn1c(/C=N/NC(=O)c2ccccc2Br)nc2ccccc21,-0.5,2.8,0.3,61.7*,0.4,69.2*
CCCCn1c(=O)[nH]c(=O)c2c1nc(COC(=O)c1c(C)noc1C)n2CCC,5.7,5.6,0.3,96.9*,0,68.1*
CCC(=O)Nc1ccc(-c2nc(-c3ccccc3)n(CC(=O)N3CCCCC3)n2)cc1,4.6,-3.5,0.9,34.6,0.7,7.3
Cc1ccc2c(c1)NC(=O)C(CC(=O)N(C)Cc1ccccc1)O2 (stereo not given),9.1,-2.1,0.6,-7.5,1.1,38.2
Cc1cc(C)cc(OCC(=O)Nc2ccc(N3CCN(S(C)(=O)=O)CC3)cc2)c1,3.7,4.5,1.2,-10.9,1.1,-17.9
SMILES,PostGolgi yeast,PostGolgi ctrl,CYP2C19 act,CYP2C9 inhib,CYP2C9 act,CYP2C19 inh
O=C(Nc1ncc(Cc2cc(Cl)ccc2Cl)s1)c1ccc([N+](=O)[O-])cc1,6.7,31.4*,0.8,-49.9,1.5,20.8
O=C(CCCc1nc2ccccc2s1)N1CCN(S(=O)(=O)c2cccs2)CC1,2.7,9.9,0.7,49.9,0.5,30.6
Cc1cccc(C(=O)Nc2cc(C)ccc2NC(=O)COc2ccccc2)c1,-13.1,7.3,1,48.3,0.5,-4.2
CCOc1cc(-c2c(C)c(CC)nc(N)c2C#N)ccc1O,-4.6,10.1,0.4,23.2,0.8,62.8*
CCOc1ccccc1N1Cc2ccccc2C1,14.2,20.0,0.9,13.2,0.9,9.2
Cc1cccc(-c2noc(-c3ccccc3C(=O)NCC3CCCO3)n2)c1 (stereo not given),-3.5,30.6*,0.8,21.7,0.8,18.3
O=C(Cc1ccccc1[N+](=O)[O-])NCc1ccccc1Cl,1.6,22.9,0.5,-139.0,2.4*,47.1
O=C(Nc1ccc(-c2nnco2)cc1)c1ccccc1,1.7,7.9,0.2,77.0*,0.2,83.4*
Cc1ccc(N2CCN(c3ccc(C)cc3)C2c2cccnc2)cc1,13.4,7.6,0.2,34.5,0.7,76.5*
CC(Sc1ccccc1)C(=O)Nc1ccccc1C(=O)N1CCOCC1 (stereo not given),-2.2,16.4,0.9,10.3,0.9,12.4
O=C(O)C1CCN(C(=O)COc2ccc3c4c(c(=O)oc3c2)CCC4)CC1,4.4,2.9,0.9,-5.3,1.1,8.1
O=C(Nc1ccc(Br)cn1)C1CCCN1S(=O)(=O)c1ccccc1 (stereo not given),-17.3,2.9,0.5,77.1*,0.2,52.3*
CN(C)c1ccc(CN(C(=O)COc2ccc(F)cc2)C2CCS(=O)(=O)C2)cc1 (stereo not given),5.8,2.2,0.6,2.6,1,39.4
O=S(=O)(Nc1nnc(-c2ccccc2)s1)c1ccc(Cl)cc1,19.3,10.4,0.2,98.7*,0,82.7*
O=C(COc1ccc(S(=O)(=O)NCc2ccccc2)cc1Cl)NCC1CCCO1 (stereo not given),0.9,3.3,1,78.5*,0.2,-1.1
CC(C)(C)N=Cc1cc(-c2ccccc2)sc1O,-8.7,3.2,0.9,5.8,0.9,8.2
Cn1c(=O)n(CCc2ccccc2)c(=O)c2c1nc1n2CCCN1CCc1ccccc1,6.0,37.0*,0.1,93.2*,0.1,92.2*
NC(=O)CSc1nc2ccccc2n1Cc1ccccc1F,-7.7,11.5,0.4,-0.9,1,57.2*
CCCOc1cc(N(CC)CC)ccc1/C=C(/C#N)c1nc2ccc(C)cc2[nH]1,-3.3,17.5,0.8,57.9*,0.4,21.6
CC1Cc2ccccc2N1C(=O)Cn1nnc(-c2ccccc2NC(=O)C2CCC2)n1 (stereo not given),4.5,32.2*,/,/,/,/
CC1=CCC2(CO)COC(c3ccccc3O)C1C2 (stereo not given),-18.6,3.5,0.6,11.7,0.9,35.1
COc1cccc(NC(=O)c2ccccc2-c2nc(-c3cccc(C)c3)no2)c1,-3.0,34.3*,0.6,61.1*,0.4,36.1
Cc1cccc(OCCn2c(CCCO)nc3ccccc32)c1,4.7,30.3*,0.1,68.3*,0.3,90.9*
COc1cccc(S(=O)(=O)NCc2ccc(C(=O)NCc3ccco3)cc2)c1,5.4,6.6,0.9,0.8,1,12.7
CC(C)(C)c1ccc(Oc2cccc(C3CC(=O)C(C4NCCc5ccccc54)C(=O)C3n3cncn3)c2)cc1 (stereo not given),2.2,15.9,1.1,34.0,0.7,-8.4

# Bioassay records deposited in PubChem by several laboratories.
